# Measured values reported in article PMC7862700, “An all-to-all approach to the identification of sequence-specific readers for epigenetic DNA modifications on cytosine”.
# Tests used:
# Assay in all cases: DAPPL (digital affinity profiling via proximity ligation, sequencing); 10 mM Tris-HCl pH 7.5, 50 mM NaCl, 1 mM DTT, 4% glycerol, room temperature, 30 min; GST-TFs on glutathione beads, 16-mer random dsDNA library, 0.1% formaldehyde crosslink after washing; high values mean tight binding
# FLI1 = molecular target: T1, FLI1 (Homo sapiens, UniProt Q01543 1-452); settings: protein: recombinant; tags: N-terminal GST; dsDNA, one strand shown
# T1 sequence: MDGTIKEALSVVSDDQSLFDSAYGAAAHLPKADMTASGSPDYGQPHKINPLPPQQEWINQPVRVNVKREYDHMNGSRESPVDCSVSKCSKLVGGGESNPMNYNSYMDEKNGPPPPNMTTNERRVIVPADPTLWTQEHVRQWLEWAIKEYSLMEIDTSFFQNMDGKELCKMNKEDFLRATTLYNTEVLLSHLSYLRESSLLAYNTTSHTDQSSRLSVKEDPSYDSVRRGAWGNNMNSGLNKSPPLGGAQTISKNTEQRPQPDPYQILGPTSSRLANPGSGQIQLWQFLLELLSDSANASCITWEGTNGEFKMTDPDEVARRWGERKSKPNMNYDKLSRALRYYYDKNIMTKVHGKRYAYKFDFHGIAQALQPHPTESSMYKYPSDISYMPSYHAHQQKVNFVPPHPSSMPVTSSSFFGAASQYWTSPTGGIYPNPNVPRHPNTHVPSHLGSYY
# How it was run: (§1)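 In yeast, human transcription factors were expressed with a GST fusion, then pulled down on glutathione beads and given DNA barcodes. Pooled with a tag-only sample, they were exposed to 200 nmole of a 16-mer random double-stranded DNA library (Tris/NaCl/DTT/glycerol buffer, room temperature, 30 min), washed, crosslinked with 0.1% formaldehyde, proximity-ligated using BsaI/T4 ligase for 1 h at 37 °C, PCR-amplified and read on an Illumina NextSeq500. Each hexamer's frequency of reads for a factor, divided by the matching frequency for the tag-only sample, gives the binding signal.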
# ELK1 = molecular target: T2, ELK1 (Homo sapiens, UniProt P19419 1-428); settings: protein: recombinant; tags: N-terminal GST; dsDNA, one strand shown
# T2 sequence: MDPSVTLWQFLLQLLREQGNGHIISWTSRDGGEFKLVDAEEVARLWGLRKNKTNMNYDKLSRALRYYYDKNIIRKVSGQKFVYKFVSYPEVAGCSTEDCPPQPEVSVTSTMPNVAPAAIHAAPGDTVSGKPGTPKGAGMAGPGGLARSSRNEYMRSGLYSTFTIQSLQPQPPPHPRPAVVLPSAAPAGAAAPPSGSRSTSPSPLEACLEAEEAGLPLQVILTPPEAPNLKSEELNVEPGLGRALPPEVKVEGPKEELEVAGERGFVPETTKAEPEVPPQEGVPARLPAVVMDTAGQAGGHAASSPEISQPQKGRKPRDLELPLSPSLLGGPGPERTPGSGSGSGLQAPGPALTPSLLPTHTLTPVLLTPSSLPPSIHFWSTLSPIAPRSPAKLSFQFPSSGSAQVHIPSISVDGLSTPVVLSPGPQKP
# How it was run: as §1
# GABPA = molecular target: T3, GABPA (Homo sapiens, UniProt Q06546 1-454); settings: protein: recombinant; tags: N-terminal GST; dsDNA, one strand shown
# T3 sequence: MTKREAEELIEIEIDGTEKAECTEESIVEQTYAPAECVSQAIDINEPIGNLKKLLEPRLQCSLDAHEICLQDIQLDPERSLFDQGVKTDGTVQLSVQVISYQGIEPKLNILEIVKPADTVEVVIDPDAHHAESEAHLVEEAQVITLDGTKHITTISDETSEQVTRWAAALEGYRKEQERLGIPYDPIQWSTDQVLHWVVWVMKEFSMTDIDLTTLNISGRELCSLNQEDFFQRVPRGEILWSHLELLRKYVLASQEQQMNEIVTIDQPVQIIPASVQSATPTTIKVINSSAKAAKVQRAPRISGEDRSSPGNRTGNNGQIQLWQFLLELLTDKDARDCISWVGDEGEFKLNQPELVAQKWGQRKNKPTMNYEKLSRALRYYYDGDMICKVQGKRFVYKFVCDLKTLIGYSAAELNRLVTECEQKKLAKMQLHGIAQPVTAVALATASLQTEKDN
# How it was run: as §1
# ERG = molecular target: T4, ERG (Homo sapiens, UniProt P11308 1-479); settings: protein: recombinant; tags: N-terminal GST; dsDNA, one strand shown
# T4 sequence: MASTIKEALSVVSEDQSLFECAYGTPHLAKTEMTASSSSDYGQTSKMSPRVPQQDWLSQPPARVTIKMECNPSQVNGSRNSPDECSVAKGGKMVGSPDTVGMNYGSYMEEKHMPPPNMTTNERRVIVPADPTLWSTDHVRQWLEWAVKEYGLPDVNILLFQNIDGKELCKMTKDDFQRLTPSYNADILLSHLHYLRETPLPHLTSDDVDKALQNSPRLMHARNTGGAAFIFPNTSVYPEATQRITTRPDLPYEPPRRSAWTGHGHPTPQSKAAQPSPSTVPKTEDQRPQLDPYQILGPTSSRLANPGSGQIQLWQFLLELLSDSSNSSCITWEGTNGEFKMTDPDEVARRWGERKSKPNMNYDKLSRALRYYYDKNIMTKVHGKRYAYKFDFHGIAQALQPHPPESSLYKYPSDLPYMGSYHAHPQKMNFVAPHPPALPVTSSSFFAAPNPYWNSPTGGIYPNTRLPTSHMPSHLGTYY
# How it was run: as §1
# ELF1 = ELF1 (Homo sapiens, UniProt P32519 1-619); settings: protein: recombinant; tags: N-terminal GST; dsDNA, one strand shown
# Chain of ELF1 (P32519 whole entry): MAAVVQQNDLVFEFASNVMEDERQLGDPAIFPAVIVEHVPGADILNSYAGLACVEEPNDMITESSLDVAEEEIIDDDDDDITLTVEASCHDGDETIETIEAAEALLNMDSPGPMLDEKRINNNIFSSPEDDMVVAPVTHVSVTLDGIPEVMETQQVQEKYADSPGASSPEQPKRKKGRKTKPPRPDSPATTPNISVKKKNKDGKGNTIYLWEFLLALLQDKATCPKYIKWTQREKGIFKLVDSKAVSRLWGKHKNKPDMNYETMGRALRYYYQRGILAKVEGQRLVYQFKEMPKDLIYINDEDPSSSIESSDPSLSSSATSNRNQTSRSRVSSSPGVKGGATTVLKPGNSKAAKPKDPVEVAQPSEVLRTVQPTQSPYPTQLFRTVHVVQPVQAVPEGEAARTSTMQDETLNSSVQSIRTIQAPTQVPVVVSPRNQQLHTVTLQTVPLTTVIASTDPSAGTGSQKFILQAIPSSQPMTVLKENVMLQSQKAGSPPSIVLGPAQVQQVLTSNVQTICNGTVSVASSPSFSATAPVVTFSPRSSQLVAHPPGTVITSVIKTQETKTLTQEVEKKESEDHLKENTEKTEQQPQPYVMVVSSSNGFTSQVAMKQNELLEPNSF
# How it was run: as §1
# EHF = molecular target: T5, EHF (Homo sapiens, UniProt Q9NZC4 1-300); settings: protein: recombinant; tags: N-terminal GST; dsDNA, one strand shown
# T5 sequence: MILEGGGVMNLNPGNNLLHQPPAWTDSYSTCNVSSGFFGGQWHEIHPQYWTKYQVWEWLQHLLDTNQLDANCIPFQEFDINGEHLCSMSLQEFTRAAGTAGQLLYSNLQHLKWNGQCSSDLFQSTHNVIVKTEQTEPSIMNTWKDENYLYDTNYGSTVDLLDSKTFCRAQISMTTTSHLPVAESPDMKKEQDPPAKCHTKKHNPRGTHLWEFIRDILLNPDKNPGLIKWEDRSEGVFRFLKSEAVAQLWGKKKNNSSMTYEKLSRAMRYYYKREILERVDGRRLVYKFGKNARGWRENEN
# How it was run: as §1
# SPI1 = SPI1 (Homo sapiens, UniProt P17947 1-270); settings: protein: recombinant; tags: N-terminal GST; dsDNA, one strand shown
# How it was run: as §1
# SPIB = SPIB (Homo sapiens, UniProt Q01892 1-262); settings: protein: recombinant; tags: N-terminal GST; dsDNA, one strand shown
# Chain of SPIB (Q01892 whole entry): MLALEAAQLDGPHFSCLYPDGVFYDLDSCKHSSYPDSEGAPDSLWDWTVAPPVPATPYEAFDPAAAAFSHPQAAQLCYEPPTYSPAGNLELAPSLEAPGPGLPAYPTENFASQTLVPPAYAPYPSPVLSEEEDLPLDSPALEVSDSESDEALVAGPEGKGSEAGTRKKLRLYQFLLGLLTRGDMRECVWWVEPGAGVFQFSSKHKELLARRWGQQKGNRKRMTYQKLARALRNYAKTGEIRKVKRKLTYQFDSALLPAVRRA
# How it was run: as §1
# ELK3 = molecular target: T6, ELK3 (Homo sapiens, UniProt P41970 1-407); settings: protein: recombinant; tags: N-terminal GST; dsDNA, one strand shown
# T6 sequence: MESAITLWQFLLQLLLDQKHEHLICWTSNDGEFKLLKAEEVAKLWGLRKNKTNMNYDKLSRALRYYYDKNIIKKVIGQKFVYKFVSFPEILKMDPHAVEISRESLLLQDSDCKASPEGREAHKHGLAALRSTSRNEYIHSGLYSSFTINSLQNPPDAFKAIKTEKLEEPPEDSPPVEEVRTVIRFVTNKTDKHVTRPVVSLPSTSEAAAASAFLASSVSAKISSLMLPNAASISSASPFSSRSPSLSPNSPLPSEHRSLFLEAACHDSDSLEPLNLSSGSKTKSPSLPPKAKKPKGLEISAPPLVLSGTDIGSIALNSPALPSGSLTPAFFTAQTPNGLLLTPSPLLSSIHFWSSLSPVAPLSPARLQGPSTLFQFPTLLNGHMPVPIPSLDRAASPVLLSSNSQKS
# How it was run: as §1
# FEV = molecular target: T7, FEV (Homo sapiens, UniProt Q99581 1-238); settings: protein: recombinant; tags: N-terminal GST; dsDNA, one strand shown
# T7 sequence: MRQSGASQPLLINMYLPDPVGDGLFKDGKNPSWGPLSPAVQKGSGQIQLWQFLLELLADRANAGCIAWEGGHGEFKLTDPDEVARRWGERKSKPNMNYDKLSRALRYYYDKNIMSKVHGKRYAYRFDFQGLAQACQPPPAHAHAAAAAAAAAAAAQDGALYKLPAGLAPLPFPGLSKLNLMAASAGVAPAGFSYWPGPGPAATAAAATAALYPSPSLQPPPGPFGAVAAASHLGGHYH
# How it was run: as §1
# ETV5 = ETV5 (Homo sapiens, UniProt P41161 1-510); settings: protein: recombinant; tags: N-terminal GST; dsDNA, one strand shown
# Chain of ETV5 (P41161 whole entry): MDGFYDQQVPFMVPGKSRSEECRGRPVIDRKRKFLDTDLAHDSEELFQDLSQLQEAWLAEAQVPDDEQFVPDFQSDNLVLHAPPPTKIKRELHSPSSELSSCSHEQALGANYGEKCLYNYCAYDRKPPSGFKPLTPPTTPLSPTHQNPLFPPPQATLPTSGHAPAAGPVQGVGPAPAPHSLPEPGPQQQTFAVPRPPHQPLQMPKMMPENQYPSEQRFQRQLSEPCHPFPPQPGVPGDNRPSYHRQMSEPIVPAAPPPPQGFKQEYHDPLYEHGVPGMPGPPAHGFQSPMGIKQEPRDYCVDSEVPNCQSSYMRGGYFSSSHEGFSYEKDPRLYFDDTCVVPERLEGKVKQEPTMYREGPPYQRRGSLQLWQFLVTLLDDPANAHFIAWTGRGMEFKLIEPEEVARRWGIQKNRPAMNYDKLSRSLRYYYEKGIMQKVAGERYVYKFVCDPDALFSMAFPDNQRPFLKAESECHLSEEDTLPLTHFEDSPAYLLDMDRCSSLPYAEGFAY
# How it was run: as §1
# HSF1 = HSF1 (Homo sapiens, UniProt Q00613 1-529); settings: protein: recombinant; tags: N-terminal GST; chain copies: 3; dsDNA, one strand shown
# Chain of HSF1 (Q00613 whole entry): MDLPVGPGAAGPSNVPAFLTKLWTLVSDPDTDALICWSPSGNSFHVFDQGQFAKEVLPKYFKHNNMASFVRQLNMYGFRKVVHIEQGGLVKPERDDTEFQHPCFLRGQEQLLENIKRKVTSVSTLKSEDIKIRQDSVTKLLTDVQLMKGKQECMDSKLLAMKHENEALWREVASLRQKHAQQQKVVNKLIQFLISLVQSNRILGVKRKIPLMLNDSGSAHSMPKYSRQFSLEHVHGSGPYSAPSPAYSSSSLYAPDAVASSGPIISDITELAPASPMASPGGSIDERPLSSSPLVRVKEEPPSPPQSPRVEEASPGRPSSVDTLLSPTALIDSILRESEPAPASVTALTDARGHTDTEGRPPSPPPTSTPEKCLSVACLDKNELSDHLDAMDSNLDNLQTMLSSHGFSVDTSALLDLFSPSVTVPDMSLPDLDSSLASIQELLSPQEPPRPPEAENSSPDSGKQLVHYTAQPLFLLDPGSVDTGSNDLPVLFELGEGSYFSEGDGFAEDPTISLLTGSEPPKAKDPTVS
# How it was run: as §1
# SPIC = molecular target: T8, SPIC (Homo sapiens, UniProt Q8N5J4 1-248); settings: protein: recombinant; tags: N-terminal GST; dsDNA, one strand shown
# T8 sequence: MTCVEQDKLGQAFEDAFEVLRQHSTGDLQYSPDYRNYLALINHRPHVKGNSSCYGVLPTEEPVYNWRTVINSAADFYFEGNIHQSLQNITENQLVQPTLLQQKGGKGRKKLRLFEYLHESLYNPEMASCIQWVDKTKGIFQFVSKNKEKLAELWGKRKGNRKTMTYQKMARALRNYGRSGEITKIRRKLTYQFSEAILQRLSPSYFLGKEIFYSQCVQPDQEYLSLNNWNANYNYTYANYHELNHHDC
# How it was run: as §1
# ELF4 = ELF4 (Homo sapiens, UniProt Q99607 1-663); settings: protein: recombinant; tags: N-terminal GST; dsDNA, one strand shown
# Chain of ELF4 (Q99607 whole entry): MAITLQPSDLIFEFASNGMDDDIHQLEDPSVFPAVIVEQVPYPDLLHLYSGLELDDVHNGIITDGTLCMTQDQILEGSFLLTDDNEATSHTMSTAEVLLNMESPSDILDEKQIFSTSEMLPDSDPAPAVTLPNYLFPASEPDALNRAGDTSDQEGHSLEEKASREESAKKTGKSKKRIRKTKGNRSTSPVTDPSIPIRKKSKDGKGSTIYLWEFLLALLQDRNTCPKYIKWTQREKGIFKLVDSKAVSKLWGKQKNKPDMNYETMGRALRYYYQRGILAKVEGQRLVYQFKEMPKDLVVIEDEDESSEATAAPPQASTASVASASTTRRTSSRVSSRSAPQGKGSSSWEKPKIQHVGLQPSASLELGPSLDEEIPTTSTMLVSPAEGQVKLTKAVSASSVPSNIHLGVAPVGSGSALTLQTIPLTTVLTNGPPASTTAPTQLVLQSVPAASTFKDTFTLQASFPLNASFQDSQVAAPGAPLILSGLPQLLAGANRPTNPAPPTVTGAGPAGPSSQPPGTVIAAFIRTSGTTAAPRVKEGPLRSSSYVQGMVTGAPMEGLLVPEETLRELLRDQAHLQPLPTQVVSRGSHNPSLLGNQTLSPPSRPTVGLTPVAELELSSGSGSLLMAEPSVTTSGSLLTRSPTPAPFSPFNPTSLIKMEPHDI
# How it was run: as §1
# ELK4 = molecular target: T9, ELK4 (Homo sapiens, UniProt P28324-2 1-405); settings: protein: recombinant; tags: N-terminal GST; dsDNA, one strand shown
# T9 sequence: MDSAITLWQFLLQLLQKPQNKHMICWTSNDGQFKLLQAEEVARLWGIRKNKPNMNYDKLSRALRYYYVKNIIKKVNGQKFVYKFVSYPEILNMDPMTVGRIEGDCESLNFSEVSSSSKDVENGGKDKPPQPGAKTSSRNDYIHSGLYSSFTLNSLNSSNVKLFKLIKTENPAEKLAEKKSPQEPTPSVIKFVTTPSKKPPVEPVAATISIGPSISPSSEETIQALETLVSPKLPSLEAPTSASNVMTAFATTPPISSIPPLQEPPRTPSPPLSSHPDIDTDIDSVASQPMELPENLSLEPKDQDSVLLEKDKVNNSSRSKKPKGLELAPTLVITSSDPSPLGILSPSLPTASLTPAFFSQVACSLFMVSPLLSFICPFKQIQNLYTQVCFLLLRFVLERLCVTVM
# How it was run: as §1
# ETV2 = molecular target: T10, ETV2 (Homo sapiens, UniProt O00321 1-342); settings: protein: recombinant; tags: N-terminal GST; dsDNA, one strand shown
# T10 sequence: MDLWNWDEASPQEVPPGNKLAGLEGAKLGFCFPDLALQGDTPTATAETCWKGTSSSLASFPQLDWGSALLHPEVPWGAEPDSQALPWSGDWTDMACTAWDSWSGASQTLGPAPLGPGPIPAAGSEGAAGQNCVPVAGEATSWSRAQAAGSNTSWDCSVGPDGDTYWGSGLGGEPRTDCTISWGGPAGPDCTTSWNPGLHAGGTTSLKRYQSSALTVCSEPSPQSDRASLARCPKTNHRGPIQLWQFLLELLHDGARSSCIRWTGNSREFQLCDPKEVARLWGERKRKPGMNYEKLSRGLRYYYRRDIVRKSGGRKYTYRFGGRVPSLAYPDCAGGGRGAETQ
# How it was run: as §1
# ELF3 = molecular target: T11, ELF3 (Homo sapiens, UniProt P78545 1-371); settings: protein: recombinant; tags: N-terminal GST; dsDNA, one strand shown
# T11 sequence: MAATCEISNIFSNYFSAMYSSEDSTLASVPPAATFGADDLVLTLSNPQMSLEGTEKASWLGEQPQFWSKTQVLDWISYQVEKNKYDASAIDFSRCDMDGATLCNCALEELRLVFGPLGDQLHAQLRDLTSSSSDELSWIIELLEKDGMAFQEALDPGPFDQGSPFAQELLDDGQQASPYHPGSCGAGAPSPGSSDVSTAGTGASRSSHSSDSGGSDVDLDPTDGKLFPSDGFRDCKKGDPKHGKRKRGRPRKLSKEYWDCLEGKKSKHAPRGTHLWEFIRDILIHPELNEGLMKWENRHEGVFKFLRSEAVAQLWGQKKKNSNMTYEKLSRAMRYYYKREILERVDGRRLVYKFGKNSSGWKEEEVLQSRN
# How it was run: as §1
# CRX = CRX (Homo sapiens, UniProt O43186 1-299); settings: protein: recombinant; tags: N-terminal GST; dsDNA, one strand shown
# Chain of CRX (O43186 whole entry): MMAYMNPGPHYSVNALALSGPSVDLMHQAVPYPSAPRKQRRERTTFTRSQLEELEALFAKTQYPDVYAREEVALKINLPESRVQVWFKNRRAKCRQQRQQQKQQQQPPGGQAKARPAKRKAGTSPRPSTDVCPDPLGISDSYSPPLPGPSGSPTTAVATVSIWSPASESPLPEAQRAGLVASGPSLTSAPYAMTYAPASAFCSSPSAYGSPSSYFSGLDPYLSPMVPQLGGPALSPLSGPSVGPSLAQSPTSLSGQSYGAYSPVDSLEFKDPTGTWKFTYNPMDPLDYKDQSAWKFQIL
# How it was run: as §1
# ETV1 = ETV1 (Homo sapiens, UniProt P50549 1-477); settings: protein: recombinant; tags: N-terminal GST; dsDNA, one strand shown
# Chain of ETV1 (P50549 whole entry): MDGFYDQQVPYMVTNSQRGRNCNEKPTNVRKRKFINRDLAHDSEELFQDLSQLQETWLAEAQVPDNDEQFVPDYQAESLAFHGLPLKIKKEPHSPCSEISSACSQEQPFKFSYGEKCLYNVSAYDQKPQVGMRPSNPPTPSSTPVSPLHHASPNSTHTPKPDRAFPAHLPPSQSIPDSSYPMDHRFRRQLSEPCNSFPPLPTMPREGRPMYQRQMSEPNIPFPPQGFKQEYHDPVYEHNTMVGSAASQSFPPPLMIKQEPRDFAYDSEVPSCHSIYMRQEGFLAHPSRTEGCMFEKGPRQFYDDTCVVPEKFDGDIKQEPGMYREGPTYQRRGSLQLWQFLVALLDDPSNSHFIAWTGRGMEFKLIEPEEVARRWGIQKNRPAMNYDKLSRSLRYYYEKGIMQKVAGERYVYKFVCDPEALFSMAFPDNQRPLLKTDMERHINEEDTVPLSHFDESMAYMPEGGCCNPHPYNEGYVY
# How it was run: as §1
sequence,measurement,setting,value
GATCTT,binding signal,FLI1,"1.29 fold enrichment (6-mer frequency, TF over GST control)"
same,binding signal,ELK1,"1.33 fold enrichment (6-mer frequency, TF over GST control)"
same,binding signal,GABPA,"1.32 fold enrichment (6-mer frequency, TF over GST control)"
same,binding signal,ERG,"1.35 fold enrichment (6-mer frequency, TF over GST control)"
same,binding signal,ELF1,"1.23 fold enrichment (6-mer frequency, TF over GST control)"
same,binding signal,EHF,"1.22 fold enrichment (6-mer frequency, TF over GST control)"
same,binding signal,SPI1,"1.19 fold enrichment (6-mer frequency, TF over GST control)"
same,binding signal,SPIB,"1.36 fold enrichment (6-mer frequency, TF over GST control)"
same,binding signal,ELK3,"1.29 fold enrichment (6-mer frequency, TF over GST control)"
same,binding signal,FEV,"1.14 fold enrichment (6-mer frequency, TF over GST control)"
same,binding signal,ETV5,"1.21 fold enrichment (6-mer frequency, TF over GST control)"
same,binding signal,HSF1,"1.62 fold enrichment (6-mer frequency, TF over GST control)"
same,binding signal,SPIC,"1.42 fold enrichment (6-mer frequency, TF over GST control)"
same,binding signal,ELF4,"1.26 fold enrichment (6-mer frequency, TF over GST control)"
same,binding signal,ELK4,"1.23 fold enrichment (6-mer frequency, TF over GST control)"
same,binding signal,ETV2,"1.18 fold enrichment (6-mer frequency, TF over GST control)"
same,binding signal,ELF3,"1.43 fold enrichment (6-mer frequency, TF over GST control)"
same,binding signal,CRX,"1.71 fold enrichment (6-mer frequency, TF over GST control)"
same,binding signal,ETV1,"1.25 fold enrichment (6-mer frequency, TF over GST control)"
